Test results as given in PubChem BioAssay.
Active and inactive are the calls of the source.

How the values were obtained:
[1] = tested on: Plasmodium falciparum Sir2 (PF13_0152, Sir2A); assay: Plasmodium falciparum Sir2A binding compounds – biochemical, small-molecule microarray, 635 nm fluorescence, primary screen (AID 1098); settings: fluorescence 635 nm, higher = more signal;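 also: score merges spot fluorescence intensity with its signal-to-noise ratio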
[2] = probe aDKK1 binding to arrayed compounds – biochemical, biotinylated probe, 635/667 nm fluorescence, primary screen (AID 1099); settings: small-molecule microarray, higher = more signal;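 also: score merges 667nm spot fluorescence with signal to noise across triplicate slides; reference of the scale not given here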
[3] = probe aCHRDL2 binding to arrayed compounds – biochemical, biotinylated probe, 635/667 nm fluorescence, primary screen (AID 1100); settings: small-molecule microarray, higher = more signal
[4] = change in splice reporter luminescence, either direction, cell-based, HEK293, spliceosome inhibition project, primary screen (AID 1101); settings: HEK293 splicing luciferase reporter, 24 h, higher = more signal, called active from +8 up or from −8 down;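 also: HEK293 cells carrying a splicing-competent luciferase reporter gene; test concentration not given here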
[5] = molecular target: Fibroblast growth factor 10 (Homo sapiens) (UniProt O15520); assay: compounds binding fibroblast growth factor 10 – biochemical, small-molecule microarray, 635 nm fluorescence, primary screen (AID 1102); settings: FGF10 binding, fluorescence 635 nm, higher = more signal
Sequence of Fibroblast growth factor 10 (Homo sapiens) (O15520 whole entry, looked up): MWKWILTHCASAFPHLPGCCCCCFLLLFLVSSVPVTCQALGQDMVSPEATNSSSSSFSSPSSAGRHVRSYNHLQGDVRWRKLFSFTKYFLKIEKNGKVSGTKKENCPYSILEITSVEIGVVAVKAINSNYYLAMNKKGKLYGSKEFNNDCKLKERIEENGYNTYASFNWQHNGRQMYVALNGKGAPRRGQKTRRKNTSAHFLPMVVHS

[6] = tested on: glycogen synthase kinase-3 (GSK3A per assay name; protocol says GSK3B); assay: compounds binding glycogen synthase kinase-3 – biochemical, small-molecule microarray, 635 nm fluorescence, GSK3A, primary screen (AID 1103); settings: fluorescence 635 nm, higher = more signal; also: the record names both GSK3A and GSK3B
[7] = molecular target: Epidermal growth factor receptor (Homo sapiens) (UniProt P00533); assay: compounds binding epidermal growth factor receptor – biochemical, small-molecule microarray, 635 nm fluorescence, primary screen (AID 1104); settings: EGFR binding, higher = more signal;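 also: score merges 667 nm emission intensity with spot signal to noise over triplicate slides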
Sequence of Epidermal growth factor receptor (Homo sapiens) (P00533 whole entry, looked up): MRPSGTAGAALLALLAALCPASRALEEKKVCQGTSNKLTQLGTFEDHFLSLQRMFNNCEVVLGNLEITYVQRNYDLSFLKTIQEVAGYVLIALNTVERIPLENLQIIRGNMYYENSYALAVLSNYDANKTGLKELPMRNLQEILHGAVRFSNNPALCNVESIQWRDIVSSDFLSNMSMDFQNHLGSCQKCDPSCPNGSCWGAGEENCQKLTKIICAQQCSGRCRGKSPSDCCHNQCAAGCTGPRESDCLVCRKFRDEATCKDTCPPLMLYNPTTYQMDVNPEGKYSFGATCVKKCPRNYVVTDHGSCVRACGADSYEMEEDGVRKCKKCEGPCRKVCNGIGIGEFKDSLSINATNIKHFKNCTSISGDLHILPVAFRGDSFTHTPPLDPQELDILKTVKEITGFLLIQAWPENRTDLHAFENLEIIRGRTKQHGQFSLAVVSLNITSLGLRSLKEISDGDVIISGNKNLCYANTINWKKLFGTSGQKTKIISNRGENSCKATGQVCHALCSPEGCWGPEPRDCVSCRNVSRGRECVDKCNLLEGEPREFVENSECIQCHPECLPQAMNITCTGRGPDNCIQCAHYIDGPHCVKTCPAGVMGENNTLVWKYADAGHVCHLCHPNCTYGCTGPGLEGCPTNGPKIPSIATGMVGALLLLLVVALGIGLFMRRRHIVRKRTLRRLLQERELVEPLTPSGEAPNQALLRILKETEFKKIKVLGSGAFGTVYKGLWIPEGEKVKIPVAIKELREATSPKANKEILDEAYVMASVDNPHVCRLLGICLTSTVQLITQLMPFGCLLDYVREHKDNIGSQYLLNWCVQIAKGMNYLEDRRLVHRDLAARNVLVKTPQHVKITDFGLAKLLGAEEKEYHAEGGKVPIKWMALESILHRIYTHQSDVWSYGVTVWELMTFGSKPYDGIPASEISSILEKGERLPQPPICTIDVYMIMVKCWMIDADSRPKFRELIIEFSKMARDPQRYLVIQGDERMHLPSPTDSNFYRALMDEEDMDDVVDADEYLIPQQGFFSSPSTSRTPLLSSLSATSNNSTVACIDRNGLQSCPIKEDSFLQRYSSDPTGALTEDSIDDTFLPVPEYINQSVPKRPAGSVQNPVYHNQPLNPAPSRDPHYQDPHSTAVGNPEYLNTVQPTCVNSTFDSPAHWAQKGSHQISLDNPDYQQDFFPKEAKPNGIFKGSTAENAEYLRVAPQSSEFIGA

[8] = molecular target: Follistatin-related protein 3 (Homo sapiens) (UniProt O95633); assay: compounds binding follistatin-related protein 3 – biochemical, small-molecule microarray, 635 nm fluorescence, primary screen (AID 1105); settings: FSTL3 binding, higher = more signal;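 also: score merges emission near 667 nm and signal to noise per printed spot across three slides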
Sequence of Follistatin-related protein 3 (Homo sapiens) (O95633 whole entry, looked up): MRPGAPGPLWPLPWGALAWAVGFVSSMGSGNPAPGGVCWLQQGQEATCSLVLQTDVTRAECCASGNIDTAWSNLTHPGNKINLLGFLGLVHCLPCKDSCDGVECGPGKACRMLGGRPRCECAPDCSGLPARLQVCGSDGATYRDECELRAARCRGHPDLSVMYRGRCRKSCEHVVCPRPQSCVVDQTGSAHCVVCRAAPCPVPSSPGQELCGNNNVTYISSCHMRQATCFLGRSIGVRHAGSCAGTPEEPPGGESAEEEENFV

[9] = molecular target: Dickkopf-related protein 1 (Homo sapiens) (UniProt O94907); assay: small molecules binding DKK1 protein – biochemical, small-molecule microarray, 635 nm fluorescence scan, primary screen (AID 1106); settings: higher = more signal;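 also: score merges emission near 667 nm with signal to noise over three replicate slides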
Sequence of Dickkopf-related protein 1 (Homo sapiens) (O94907 whole entry, looked up): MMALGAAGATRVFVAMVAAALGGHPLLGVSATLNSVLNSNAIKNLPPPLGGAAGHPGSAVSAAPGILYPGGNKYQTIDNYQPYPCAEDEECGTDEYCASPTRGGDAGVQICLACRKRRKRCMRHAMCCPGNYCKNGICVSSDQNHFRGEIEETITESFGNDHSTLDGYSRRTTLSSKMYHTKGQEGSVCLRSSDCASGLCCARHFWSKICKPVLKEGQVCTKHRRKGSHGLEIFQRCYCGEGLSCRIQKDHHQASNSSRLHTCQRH

[10] = tested on: Inhibin beta A chain (activin A); assay: small molecules binding activin A – biochemical, small-molecule microarray, 635 nm fluorescence scan, primary screen (AID 1107); settings: INHBA, higher = more signal;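 also: mouse activin A protein probed at 4.33 µg/mL on printed slides; score merges bound-protein fluorescence near 667 nm with spot signal-to-noise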

Row | SMILES | composite z-score [1] | composite z-score [2] | composite z-score [3] | z-score [4] | composite z-score [5] | composite z-score [6] | composite z-score [7] | composite z-score [8] | composite z-score [9] | composite z-score [10]
1 | COC(=O)[C@H](Cc1ccccc1)N1CC(/C=C/C2CC2)=C[C@@H]1[C@@H](O)Cc1ccccc1 | 1.01 | 0.0175 | -0.276 | 3.96 (inactive) | 1.47 | 0.837 | 0.688 | 1.4 | 1.2 | 0.142
2 | Cc1c(NC(=O)/C(C#N)=C/C=C/c2ccc(N(C)C)cc2)c(=O)n(-c2ccccc2)n1C | 0.917 | 0.735 | 0.294 | -0.0455 (inactive) | 0.89 | 1.02 | 0.994 | 0.788 | 0.646 | 1.08
3 | CC1CC/C=C\[C@H]2OC34C=CCN(c5ccc6ccccc6c5)C(=O)[C@H]3N(C(CO)C(C)C)C(=O)[C@@H]4C2C(=O)O1 (stereo not given in full) | 0.675 | -0.305 | 0.623 | 6.6e-05 (inactive) | -0.209 | -0.176 | -0.56 | -0.163 | -0.495 | 1.2
4 | COCC(=C=CC[C@H](O)c1cccc(OCCO)c1)C[C@H](O)c1ccccn1 | 0.543 | 0.161 | -0.173 | -1 (inactive) | 1.3 | -0.214 | -0.366 | -0.0496 | 0.354 | 0.281
5 | CN(C)CCCCNC(=O)[C@H]1C[C@H]2C(=O)N[C@@H](CCCCN(C)C)C(=O)N2[C@H]1c1cccc(OCCO)c1 | 1.12 | -0.199 | -0.434 | -0.404 (inactive) | 1.21 | 1.29 | 0.514 | 1.11 | 0.418 | 0.0714
6 | NC(=O)N1C(=O)C2C(C1=O)C1C=C(c3ccc(CO)cc3)C2C(C2CC2)N1Cc1sc2ccccc2c1Cl (stereo not given) | 0.834 | -0.0675 | 0.102 | -0.72 (inactive) | 1.25 | 1.12 | 0.553 | 1.21 | 0.307 | -0.115
7 | CCCCC(=C=CC[C@@H](O)c1ccc(OCCO)cc1)C[C@@H](O)COCc1ccccc1 | 1.27 | -0.338 | -0.212 | -0.784 (inactive) | 1.01 | -0.0016 | -0.3 | 0.245 | 0.111 | 0.856
8 | CC(C)(C)OC(=O)CC[C@]1(C(=O)O)N=C(c2ccc(OCCCO)cc2)O[C@H]1c1ccccc1 | 1.14 | 0.191 | 0.542 | -1.32 (inactive) | -0.272 | -0.406 | -0.329 | -0.121 | -0.517 | 0.734
9 | COC(=O)Cn1c(C(=O)N2CCCC2)cc2c1C[C@H]1CN(C(=O)c3ccccc3)[C@@](Cc3ccc(F)cc3)(C(=O)OC)[C@@H]21 | 0.643 | 0.222 | -0.0982 | -1.13 (inactive) | -0.134 | -0.576 | 0.588 | 0.412 | -0.181 | 0.675
10 | COc1c(C)cc(-c2cc3c(c(Cc4ccccc4)n2)[Si](C(C)C)(C(C)C)OC3)cc1C | 0.214 | -0.0724 | -0.313 | -0.206 (inactive) | 0.0744 | -0.0485 | 0.181 | 0.235 | 0.0324 | 0.137
11 | C[C@H]1C2=C3C(CC[C@H]4C(OCc5ccc(F)cc5C(F)(F)F)OC[C@](C)([C@@H]34)N(C(=O)OC(C)(C)C)C2)C(CO)C1CO (stereo not given in full) | 0.0402 | -0.0997 | 0.984 | 0.509 (inactive) | -0.0455 | 0.875 | -0.249 | 0.885 | -0.461 | 1.09
12 | CCCCC(CC)C(O)C1C=CC2C(=O)N(c3ccccc3)C(=O)C2N1Nc1ccc([N+](=O)[O-])cc1 (stereo not given) | 1.31 | 0.68 | 0.457 | 0.63 (inactive) | 1.01 | 1.34 | 0.444 | 1.34 | 0.155 | 0.532
13 | C=C(CCCC)/C(=C/C[C@@H](OC(C)=O)c1ccc(CO)o1)c1cc(C(=O)OC)ccc1OC | 0.416 | -0.198 | -0.549 | 1.32 (inactive) | 1.19 | 1.13 | 0.0789 | 1.4 | 0.543 | 0.207
14 | C[C@H]1C2=C3C(CC[C@H]4C(OCc5ccc(F)cc5C(F)(F)F)OC[C@](C)([C@@H]34)N(C(=O)OC(C)(C)C)C2)C2COC(=O)OCC21 (stereo not given in full) | 0.0559 | 0.457 | 1.28 | -0.848 (inactive) | 0.0151 | 0.987 | 0.0472 | 0.768 | -0.648 | 0.572
15 | C=CCOC(=O)[C@H]1[C@@H]2C(=O)O[C@@H](c3ccccc3)[C@@H](c3ccccc3)N2[C@@H](c2ccc(OCCOC(=O)[C@H]3C[C@H]4C(=O)N[C@@H](Cc5ccccc5)C(=O)N4[C@H]3c3cccc(OCCO)c3)cc2)[C@]12C(=O)Nc1ccc(I)cc12 | 1.12 | -0.298 | -0.0762 | 0.959 (inactive) | 1.24 | 1.28 | 0.536 | 1.29 | 0.759 | 0.17
16 | COC(=O)[C@@]1(Cc2ccccc2)[C@H]2c3cc(C(=O)N4CCCC4)n(C[C@H](O)CO)c3C[C@H]2CN1C(=O)c1ccccc1 | 1.06 | 0.571 | 1.01 | 0.797 (inactive) | -0.209 | -0.0288 | -0.455 | 0.0783 | -1.11 | 0.956
